Here are results for ten molecules from the supplement of paper PMC6522484.

± gives the standard deviation of the averaged measurements.

Experiment [1] relates to DLD1. The experiment is described as follows: cell viability (CellTiter-Glo) relative to plate median (fraction of plate median); higher = more viable cells. The conditions noted are these: 5 µM; treatment time 24 h; reporter: 7TFP. In outline: (§1)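 Library compounds were added at a final concentration of 5 µM for 24 h to colorectal cancer cells stably transduced with a lentiviral TCF/Wnt firefly luciferase reporter. Reported values are firefly luciferase or CellTiterGlo luminescence, normalised per well to the plate median. Each value averages two independent replicates.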

Another experiment has as its system HCT116. The experiment is described as above. To be noted: 5 µM; treatment time 24 h; reporter: TCF4/Wnt. In outline: as §1
Experiment [2] deals with SW480. The experiment is described as above. To be noted: 5 µM; treatment time 24 h; reporter: 7TFP. In outline:
as §1

Experiment [3] concerns DLD1. The experiment is described as follows: TCF/Wnt firefly luciferase reporter signal relative to plate median (fraction of plate median); higher = higher Wnt reporter signal. The conditions noted are these: 5 µM; treatment time 24 h; reporter: 7TFP. In outline:
as §1

Experiment [4] deals with SW480. The description is as above. The conditions noted are these: 5 µM; treatment time 24 h; reporter: 7TFP. In outline: as §1

Regarding `COc1cc2nc(N(C)CCCNC(=O)C3CCCO3)nc(N)c2cc1OC` (stereo not given), the cell viability with DLD1 [1] was determined as 1.01 ± 0.12; in the experiment with HCT116, 0.973 ± 0.053; in the experiment with SW480 [2], 0.985 ± 0.035. Further, the results for the “TCF/Wnt firefly luciferase reporter signal” value in the experiment on DLD1 [3] and in the experiment on SW480 [4] were 0.972 ± 0.069 and 0.905 ± 0.053, respectively.
For `CCCCC[C@H](CC(=O)O)C(=O)O`, in that order: 0.996 ± 0.091, 0.953 ± 0.095, 0.974 ± 0.03, 1.15 ± 0.085 and 1.03 ± 0.021.
For `COc1cc(C)c(C(=O)Oc2cc(C)c(C(=O)O)c(O)c2C)c(O)c1C=O`, in that order: 1.06 ± 0.014, 0.9725 ± 0.0021, 1.03 ± 0.014, 1.06 ± 0.078 and 1.12 ± 0.085.
For `COc1ccc(OC)c(C(O)CNC(=O)CN)c1` (stereo not given), in that order: 0.944 ± 0.067, 0.912 ± 0.064, 1.03 ± 0.035, 1.06 ± 0.2 and 1.16 ± 0.092.
Consider `O=C([O-])c1ccccc1O.[Na+]`, for which the cell viability in the experiment with DLD1 [1] was 1.06 ± 0.035; with HCT116, 1.02 ± 0.077; in the experiment on SW480 [2], 1.07 ± 0.028. In addition, the “TCF/Wnt firefly luciferase reporter signal” value in the experiment with DLD1 [3] stood at 1.04 ± 0.09; with SW480 [4] it was 1.02 ± 0.014.
For `COC(=O)CC1C(C)(C)C(OC(C)=O)[C@@H]2[C@@H](OC(C)=O)[C@]34O[C@@]2(O)[C@]1(C)C3CC[C@]1(C)C4=CC(=O)O[C@H]1c1ccoc1` (stereo not given in full), in that order: 1.02 ± 0.11, 1.02 ± 0.098, 1.04, 1.01 ± 0.061 and 0.992 ± 0.026.
The like results for `O=C(O)/C=C/c1ccc(O)c(O)c1` were, in that order, 0.941 ± 0.046, 1.05 ± 0.05, 1.03 ± 0.081, 0.983 ± 0.14 and 1.03 ± 0.035.
For `C=C1c2cccc(O)c2C(=O)C2=C(O)[C@]3(O)C(=O)C(C(N)=O)=C(O)[C@@H](N(C)C)[C@@H]3[C@@H](O)[C@H]12`, in that order: 0.968 ± 0.0014, 0.928 ± 0.13, 0.969 ± 0.073, 1.06 ± 0.26 and 1.11 ± 0.064.
On to `CC(=O)OC1CCC23CC1(C)CCC2C(C)(C)CC3OC(C)=O` (stereo not given), for which the figures for the cell viability with DLD1 [1], in the experiment with HCT116 and with SW480 [2] were 0.999 ± 0.044, 1.09 ± 0.021 and 1.02 ± 0.042, respectively. Further, the figures for the “TCF/Wnt firefly luciferase reporter signal” value with DLD1 [3] and in the experiment with SW480 [4] were 1.03 ± 0.014 and 0.93 ± 0.04, respectively.
The like results for `CN1CCC(OC(c2ccccc2)c2ccccc2)CC1` were, in that order, 0.969 ± 0.044, 1.02 ± 0.014, 0.979 ± 0.024, 1.12 ± 0.13 and 1.16 ± 0.092.
